Activity data for 49 compounds are collected here from PubChem BioAssay.

Test [1] deals with Tumor necrosis factor receptor superfamily member 10B (Homo sapiens) (UniProt O14763). The test is described as follows: viability loss of caspase-8 NB7 cells with TRAIL – with/without TRAIL, luminescence panel, confirmation (AID 651596). Particulars: NB7 neuroblastoma + caspase-8, TRAIL sensitization, NB7 Caspase-8, with TRAIL, mean of runs, at 10 µM, stronger effect = higher value.
Test in test [2]: as above
Particulars: NB7 neuroblastoma + caspase-8, without TRAIL, NB7 Caspase-8, without TRAIL, mean of runs, at 10 µM.

Chain of Tumor necrosis factor receptor superfamily member 10B (Homo sapiens) (O14763 whole entry, looked up): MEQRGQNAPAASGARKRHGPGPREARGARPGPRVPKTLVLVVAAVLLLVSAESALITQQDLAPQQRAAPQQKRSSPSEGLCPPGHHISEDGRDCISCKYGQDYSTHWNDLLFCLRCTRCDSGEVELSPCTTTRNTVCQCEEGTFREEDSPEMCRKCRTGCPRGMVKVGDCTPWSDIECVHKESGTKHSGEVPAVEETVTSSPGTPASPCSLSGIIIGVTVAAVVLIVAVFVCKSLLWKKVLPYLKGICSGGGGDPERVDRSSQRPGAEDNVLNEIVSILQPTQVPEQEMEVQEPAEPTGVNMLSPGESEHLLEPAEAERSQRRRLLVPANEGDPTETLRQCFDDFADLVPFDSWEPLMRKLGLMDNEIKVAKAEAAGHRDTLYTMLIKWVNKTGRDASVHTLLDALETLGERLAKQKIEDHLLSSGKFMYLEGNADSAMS

Turning to `CCn1cc(-c2cc(C(=O)O)c3ccccc3n2)cn1`, the activity in test [1] was found to be 65%; in test [2] it was 58.2%.
For `Nc1nccc(-c2cc(-c3ccc(Cl)cc3Cl)no2)n1`, the activity is 62.4% in test [1] and 56.9% in test [2].
Taken in the same sequence, the figures for `O=c1c2c3c(sc2nc2n1N=C(c1cccs1)CS2)CCCC3` were 74.5% and 77%.
For `COc1ccc(C(=O)Nc2nc3ccccc3[nH]2)cc1`, in that order: 96.3% and 95.1%.
Consider `Brc1ccc(-c2nnc3sc(CN4CCC5(CC4)OCCO5)cn23)cc1`, for which the values for the activity in test [1] and in test [2] were 68.3% and 61.4%, respectively.
Taken in the same sequence, the figures for `O=C(Nc1cccc(-c2ccc(N3CCCCC3)nn2)c1)C(F)(F)F` were 95.2% and 95.2%.
Taken in the same sequence, the figures for `Cc1ccc2[nH]c(-c3ccccc3)cc(=O)c2c1` were 64.8% and 63%.
Taken in the same sequence, the figures for `CC(/C=N/NC(=O)c1n[nH]c2c1CCC2)=C\c1ccccc1` were 48.1% and 68.9%.
Turning to `C#CCSc1nnc(-c2ccc(C)cc2)o1`, the values for the activity in test [1] and in test [2] were 97.6% and 93.2%, respectively.
For `O=C(NC(=S)N1CCc2ccccc21)c1ccccc1`, in that order: 65.3% and 72.6%.
Taken in the same sequence, the figures for `COc1ccccc1NC(=O)CSc1ccc(-c2ccc(-n3ccnc3)cc2)nn1` were 47% and 38.6%.
Taken in the same sequence, the figures for `O=C1C(=Cc2ccccc2Cl)CCc2ccccc21` were 62.3% and 51.9%.
On to `Cc1ccnc(NC(=O)c2ccc(OCC3CCCO3)cc2)c1` (stereo not drawn), for which the figures for the activity in test [1] and in test [2] were 94.4% and 93.9%, respectively.
Consider `CCN(CC)S(=O)(=O)c1cc(C(=O)OCC(=O)Nc2ccc(-c3nc4ccc(C)cc4s3)cc2)ccc1F`, for which the activity was 73.7% in test [1] and 74.2% in test [2].
`Cc1ccc(Nc2nc(NCc3ccco3)c3ccccc3n2)cc1`: the activity in test [1] was 41.2%; in test [2], 45.6%.
Taken in the same sequence, the figures for `O=C(Nc1ccccc1)c1cc(C2CCCN(C(=O)C3CC3)C2)on1` (stereo not drawn) were 48.6% and 32.4%.
As to `N/C(=N\OC(=O)COc1ccc(Br)cc1Cl)c1ccccn1`, the values for the activity in test [1] and in test [2] were 38.2% and 47.5%, respectively.
`N=NC(=O)c1ccccc1Nc1c(O)[nH]c2ccccc12`: the figures for the activity in test [1] and in test [2] were 93.5% and 92.1%, respectively.
As to `COc1ccc(-c2nnc(NC(=O)c3ccco3)s2)cc1`, the values for the activity in test [1] and in test [2] were 55.4% and 60.6%, respectively.
With `N/C(=N\OC(=O)c1ccccc1)c1ccn[nH]1`, the figures for the activity in test [1] and in test [2] were 68.7% and 68.1%, respectively.
For `Nc1ccc(-c2cnc(-c3ccc(N)cc3)nc2)cc1`, in that order: 74.7% and 71.7%.
Taken in the same sequence, the figures for `Cc1nc(=S)c2c([nH]1)-c1ccccc1CC21CCCCC1` were 92% and 76.4%.
As for `Cc1ccc(-c2nnc(NC(=O)c3ccco3)s2)cc1`, the results for the activity in test [1] and in test [2] were 58.6% and 62.7%, respectively.
Consider `CN(C)C(=O)N1CCN(c2nc(-c3ccccc3)cs2)CC1`, for which the figures for the activity in test [1] and in test [2] were 43.7% and 48.5%, respectively.
For `CCN1CCN(Cc2ccc(NC(=O)c3cc(NC(=O)c4cc5cccc(OC)c5o4)cc(OC)c3)cc2C(F)(F)F)CC1`, in that order: 59.2% and 79.5%.
Taken in the same sequence, the figures for `CN(NC(=O)c1cccc(Cl)c1)c1nc(-c2ccccc2)nnc1C(F)(F)F` were 75.1% and 39.9%.
For `C#CCSc1nnc(-c2sc(-c3ccccc3)nc2C)n1C`, in that order: 84.7% and 90%.
On to `S=c1nc[nH]c2nc[nH]c12`, for which the figures for the activity in test [1] and in test [2] were 64.5% and 69%, respectively.
For `Cc1cc(N/N=C\c2ccccc2)nc(-c2ccccc2O)n1`, in that order: 41.2% and 24.4%.
Consider `Cc1nc2c(-c3ccccc3)cnn2c(N)c1-c1ccccc1`, for which the activity in test [1] came out at 92.6%; in test [2], 90.9%.
For `CCCCCc1c(-c2ccc(OC)c(OC)c2)ncn1CCc1ccccc1OC`, the activity was determined as 22.7% in test [1] and 30.2% in test [2].
In the case of `CCn1cc(C(=O)NCC(OC)OC)c(=O)c2cc(S(=O)(=O)N3CCC(C)CC3)ccc21`, the activity in test [1] stood at 57.3%; in test [2] it was 64.5%.
For the compound `Cc1ccc(Nc2nc(N)nc(CCl)n2)c(C)c1`, the activity in test [1] was found to be 98.9%; in test [2], 98.6%.
Taken in the same sequence, the figures for `FC(F)(F)c1cccc(Sc2nc(-c3ccccc3)nnc2C(F)(F)F)c1` were 42.5% and 60.4%.
As for `C=CCNC(=O)c1cc(-c2ccc3c(c2)OCO3)on1`, the activity in test [1] is 63.3%; in test [2] it was 61.1%.
For `O=C(NCCO)c1ccc2c3n(nc2c1)-c1ccccc1CO3`, in that order: 78.9% and 78.8%.
Turning to `Cc1ccc(C(=O)Nc2ccc3c(c2)CCC3)cc1`, the figures for the activity in test [1] and in test [2] were 78.7% and 76.2%, respectively.
Regarding `Cc1ccc(-c2nn3c(C)nnc3c3ccccc23)cc1S(=O)(=O)NCc1ccccc1`, the activity in test [1] worked out at 48.2%; in test [2] it was 51.6%.
For the compound `Cc1ccc(/C(N)=N/OC(=O)c2ccc(Cl)cc2Cl)cc1`, the activity in test [1] was determined as 97%; in test [2], 96.7%.
Take `CCN(CC)S(=O)(=O)c1cc(NC(=O)Cn2ncc(Cl)c(Cl)c2=O)ccc1C`: the results for the activity in test [1] and in test [2] were 99.5% and 99.6%, respectively.
As to `CC(C)(C)c1ccc(NC(=O)c2ccsc2)cc1`, the activity in test [1] came to 73.7%; in test [2] it was 71.9%.
On to `COc1ccc(/C=N/OC(=O)Nc2ccccc2OC)cc1`, for which the results for the activity in test [1] and in test [2] were 56.9% and 63.3%, respectively.
For `c1cncc(-c2nc3cc4ccccc4cc3[nH]2)c1`, in that order: 66.7% and 57.3%.
`COc1ccc(-c2csc(NC(=O)C3CCN(c4ncnc5sc(C)c(C)c45)CC3)n2)cc1OC`: the activity came out at 84.3% in test [1] and 62.9% in test [2].
For `COc1ccc(-c2nn(-c3ccccc3)cc2/C=N/NC(=O)c2ccc(Br)o2)cc1`, in that order: 79.5% and 32.3%.
Regarding `Cn1cc(S(=O)(=O)CC(=O)N2CCCc3ccccc32)c2ccccc21`, the activity in test [1] is 1.93%; in test [2] it was -0.4%.
Taken in the same sequence, the figures for `Cc1ccc(C(=O)N/N=C\c2ccc[nH]2)cc1[N+](=O)[O-]` were 80.7% and 79.4%.
For `Cc1cc(NC(=O)/C=C/c2ccccc2Cl)n(-c2nc3ccccc3[nH]2)n1`, in that order: 78.8% and 82.4%.
For `COc1cccc(/C=C/C(=O)NNC(=O)c2ccco2)c1OC`, the values for the activity in test [1] and in test [2] were 66.7% and 62.8%, respectively.
